The values that follow come from PubChem BioAssay AID463110 (The Scripps Research Institute Molecular Screening Center, 2010).

Usually inhibition stands for the drop in the measured response relative to a control, in per cent.

The other results are listed elsewhere or left out. A number with no mark means an inactive call. The source made the active and inactive calls.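 Rule for the calls: active = inhibition of the enzyme GSTO1 above about 75% (limit read from the data); inactive = inhibition below that limit.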

Glutathione S-transferase omega-1 (Homo sapiens), sequence (P78417 whole entry, looked up): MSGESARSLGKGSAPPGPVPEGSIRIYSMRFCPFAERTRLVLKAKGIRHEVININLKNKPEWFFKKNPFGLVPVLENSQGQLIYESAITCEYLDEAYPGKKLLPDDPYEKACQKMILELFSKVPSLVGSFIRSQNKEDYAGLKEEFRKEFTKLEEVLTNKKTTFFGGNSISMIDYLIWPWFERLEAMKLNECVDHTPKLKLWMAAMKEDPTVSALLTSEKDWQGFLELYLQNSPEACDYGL

This experiment concerns the target Glutathione S-transferase omega-1 (Homo sapiens) (UniProt P78417). In words: recombinant GSTO1 blockade by competitive ABPP – biochemical, gel ABPP, SE-Rh probe, percent inhibition, late-stage follow-up (AID 463110). Conditions: recombinant GSTO1, gel ABPP SE-Rh probe fluorescence; at 1 µM; active compounds read high.
Consider `O=c1cc(CCl)nc2scc(-c3ccccc3)n12`, for which the inhibition was 82% (active).

As for `O=C(c1[nH]ncc1-c1ccc(Cl)cc1)C1CO1` (stereo not given), the inhibition is 29%.

As to `CCC1(CC)Cc2ccccc2-c2nc(CCl)[nH]c(=O)c21`, the inhibition was 79% (active).

For `Cc1ccc(N(Cc2cc(=O)[nH]c3ccccc23)C(=O)CCl)cc1`, the inhibition is 36%.

For `COc1ccc(C(C(=O)NC2CCCCC2)N(C(=O)CCl)c2ccccc2Cl)cc1` (stereo not given), the inhibition was 23%.
